Measurements published in PubChem BioAssay AID434970 (Sanford-Burnham Center for Chemical Genomics, 2010).
The whole screen tested about 11,000 compounds, of which about 310 (2.8%) were called active. No stated cut-off is given here; in the data, active means activity change below about -85%; inactive means the rest. The full list was thinned out, with actives kept by preference.

System: intestinal alkaline phosphatase [Mus musculus]
Experiment: mouse intestinal phosphatase enzyme activation – biochemical, luminescence, single concentration, confirmation (AID 434970)
Conditions: purified mouse IAP, CDP-Star luminescence, 30 min, at 10 µM; activation factor: measured here: IAP activation factor, stronger effect = higher value; activity change, negative = activation: stronger effect = lower value

Row | SMILES | activation factor | activity change, negative = activation
1 | O=C(Nc1cnn(Cc2ccccc2)c1)NC12CC3CC(CC(C3)C1)C2 | 2.05 | -105% (active)
2 | Cc1c(Cl)cccc1NC(=S)NCCC(C)C | 1.19 | -19.2% (inactive)
3 | Cc1ccc(-c2cc(-c3ccccc3)c3c(N)c(S(C)(=O)=O)sc3n2)cc1 | 0.966 | 3.45% (inactive)
4 | CC(C)(C)c1ccc(OCC(=O)NCc2ccco2)c(Br)c1 | 0.869 | 13.1% (inactive)
5 | Cn1nnnc1SCC(=O)Nc1ccc(Oc2ccccc2)cc1 | 0.952 | 4.85% (inactive)
6 | CS(=O)(=O)Nc1ccccc1C(=O)c1ccccc1 | 1.04 | -3.7% (inactive)
7 | COc1ccc(-c2nnc(SCC(=O)N3CCOCC3)n2C)cc1OC | 1.07 | -7.45% (inactive)
8 | Cc1noc(-c2ccccc2)c1NC(=O)Nc1ccc(Cl)cc1 | 1.7 | -70.2% (inactive)
9 | CNC[C@H]1Oc2ccc(NC(=O)Nc3ccc(OC)cc3)cc2C(=O)N([C@@H](C)CO)C[C@H]1C | 2.23 | -123% (active)
10 | Nc1ncnc2c1ncn2[C@@H]1O[C@H](CNC(=O)[C@@H](N)CO)[C@@H](O)[C@H]1O | 0.992 | 0.75% (inactive)
11 | S=C(Nc1ccc(Br)cc1)NC1CCCCC1 | 1.71 | -70.7% (inactive)
12 | O=C(Nc1nc(-c2cccs2)cs1)c1ccc(Cl)cc1 | 0.793 | 20.7% (inactive)
13 | COC(=O)c1oc2ccc(Cl)cc2c1N | 0.915 | 8.55% (inactive)
14 | CC(=O)Nc1ccc(-n2cnnn2)cc1 | 1.04 | -3.5% (inactive)
15 | CC(CCc1ccccc1)NC(=O)c1ccncc1 (centres undefined) | 0.938 | 6.2% (inactive)
16 | C=CCc1cc(Cl)ccc1OC(=O)Nc1cccc(Cl)c1 | 2.05 | -105% (active)
17 | Cc1ccccc1NC(=O)/C(=C\c1cccs1)NC(=O)c1ccccc1 | 1.02 | -1.5% (inactive)
18 | Cn1ncc(Cl)c1C(=O)Nc1cccc(Cl)c1 | 1.01 | -1.1% (inactive)
19 | COc1ccc(Nc2nc(N)nc(CSc3nccc(C)n3)n2)cc1 | 1.04 | -3.9% (inactive)
20 | C#CCOCCOCCOCCNc1nc(N2CCN(C(=O)CCCCCCCCCCNC(=O)[C@H](CCCN=C(N)N)n3cc(C[C@@H](C)CC)nn3)CC2)nc(N2CCN(C(=O)CCCCCCCCCCNC(=O)[C@@H]([C@H](C)CC)n3cc(CCCCCN)nn3)CC2)n1 | 6.19 | -519% (active)
21 | Cc1cc(C)nc(SCc2nnc(SCC(=O)Nc3ccccc3C)n2Cc2ccco2)n1 | 0.974 | 2.65% (inactive)
22 | Cc1ccc(Nc2c3c(nc4ncnn24)CC(C)CC3)cc1 (centres undefined) | 1.02 | -2.1% (inactive)
